# ERb coact inh – blocks coactivator binding to human estrogen receptor beta; TR-FRET ER-beta LBD / SRC1-Cy5 peptide binding; receptor agonist-loaded with 1 µM estradiol; inhibition, % at 25.6 µM; hit rate 1.3% among 86,000; AID 633;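 active = compounds whose percent inhibition of the receptor-coactivator binding signal exceeds about 50% in the single-dose screen, limit read from the data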
# MT1-MMP txn act – MT1-MMP promoter transcription activation | HT1080 MT1-MMP promoter luciferase reporter, luminescence, overnight; hits give high values | hit rate 0.16% among 86,000 | AID 750 | activation factor at 10 µM;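 active = activation factor of at least 2 for MT1-MMP transcription at 10 µM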
# Smad3 inh – blocks human Smad3 binding to FoxH1 peptide; P84022; TR-FRET Smad3/Dy647-FoxH1 peptide binding, europium anti-His; inhibition, % at 25 µM; hit rate 0.29% among 88,000;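 active = compounds that reduce the energy-transfer binding signal between the protein and its labelled peptide by more than half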
# ERa SRC1 pot – enhances coactivator binding to human estrogen receptor alpha; TR-FRET ERalpha-LBD/SRC-Cy5 coactivator binding, 2 h; 100 = basal binding, no effect; coactivator binding (% of control), % at 25.6 µM; hit rate 1.3% among 86,000; in the data active = activity above about 200%;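 note: binding measured in presence of low estradiol as agonist stimulus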
# Target sequence (P03372 whole entry, looked up, the tested form may be a part): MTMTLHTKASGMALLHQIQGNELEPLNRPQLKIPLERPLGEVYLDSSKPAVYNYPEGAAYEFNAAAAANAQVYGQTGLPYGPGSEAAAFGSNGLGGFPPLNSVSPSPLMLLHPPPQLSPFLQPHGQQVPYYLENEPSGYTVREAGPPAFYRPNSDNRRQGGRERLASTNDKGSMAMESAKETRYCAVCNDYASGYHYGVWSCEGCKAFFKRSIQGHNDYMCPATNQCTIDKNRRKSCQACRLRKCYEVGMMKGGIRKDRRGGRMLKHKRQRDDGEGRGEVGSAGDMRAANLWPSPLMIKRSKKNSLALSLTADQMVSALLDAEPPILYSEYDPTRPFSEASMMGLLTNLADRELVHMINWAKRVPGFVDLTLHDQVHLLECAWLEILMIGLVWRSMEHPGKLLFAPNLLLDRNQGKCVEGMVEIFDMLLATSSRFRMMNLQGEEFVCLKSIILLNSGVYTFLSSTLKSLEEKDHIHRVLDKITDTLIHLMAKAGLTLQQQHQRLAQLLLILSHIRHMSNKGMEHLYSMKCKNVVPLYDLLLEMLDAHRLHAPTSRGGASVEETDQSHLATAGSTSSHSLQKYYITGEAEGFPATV
# MMP-13 inhibitor – blocks human MMP13 activity; P45452; MMP-13 fTHP FRET cleavage, Mca fluorescence; hit rate 0.07% among 65,000; AID 570; inhibition, % at 4 µM;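 active = inhibition above the mean of compound-free control plate wells plus 3 SD, cut at about 14% in these data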
# ERa SRC1 inh – blocks coactivator binding to human estrogen receptor alpha | P03372 | TR-FRET ER-alpha LBD / SRC-1 peptide, estradiol-bound | inhibition, % at 25.6 µM | hit rate 1.7% among 86,000 | AID 629; in the data active = inhibition above about 50%
# Hits are given with their value; – = inactive; · = no result given; [ ] = dose if it differs, or a comment. Shown are actives, neighbours in structure and some others; about 3.5% of the full set was active somewhere.
SMILES,ERb coact inh,MT1-MMP txn act,Smad3 inh,ERa SRC1 pot,MMP-13 inhibitor,ERa SRC1 inh
O=C(O)CSc1nnc(-c2cccs2)n1-c1ccc(Cl)cc1,–,–,–,–,–,–
CCc1ccc(CNc2ccc(O)cc2)cc1,56[fluorescence artefact?],–,–,–,–,–
CC(=O)Nc1nonc1-c1nc2ccccc2n1N(C(C)=O)C(C)=O,76,–,–,–,–,86[fluorescence artefact?]
Cc1ccc(S(=O)(=O)C(C#N)c2nc3ccccc3nc2N2CCC(C)CC2)cc1 (centres undefined),–,–,–,–,–,–
CCN(CC)c1cccc(OC2=NS(=O)(=O)c3ccccc32)c1,–,–,–,–,–,82.9[fluorescence artefact?]
CC1(C)CC(=O)C=C(NC2CCCCCCC2)C1,–,–,–,–,·,95[fluorescence artefact?]
Cc1ccc2c(c1)c1c3n2CCN(C(=O)CN2CCN(C)CC2)C3CCC1 (centres undefined),–,–,–,–,–,–
CCOC(=O)CN1C(=O)C(O)(CC(=O)c2ccc3c(c2)CCCC3)c2ccccc21 (centres undefined),–,–,–,–,·,–
Cc1ccc(S(=O)(=O)N2CCC(C(=O)N[C@H](C(=O)N3CCN(C)CC3)C(C)C)CC2)cc1,–,–,–,–,–,–
CC1(C)CC(=O)c2cnc(N3CCN(c4ccccc4)CC3)nc2C1,–,–,–,–,–,–
CCOc1ccc(OCC)c(NC(=O)CSc2nc3ccccc3c(=O)n2C)c1,–,–,–,–,–,50[fluorescence artefact?]
COc1ccc(CC(NC(C)=O)C(=O)NC2CCN(C(=O)NCc3ccccc3)CC2)cc1OC (centres undefined),87.4[fluorescence artefact?],–,–,–,–,–
O=C(Nc1cccc(F)c1)c1ccc2c(c1)OCO2,–,–,–,–,–,–
Cc1ccc(-n2[nH]c(C)c(/C=N/n3c(C)nc4ccccc4c3=O)c2=O)cc1,85,–,–,–,–,–
COc1cc2c3c(c1)/C(=C1/SC(NC(C)=O)=NC1=O)C(=O)N3C(C)(C)C=C2C,54,–,–,–,–,77[fluorescence artefact?]
Cc1cc(NC(=O)c2cc(-c3ccccc3)on2)n(-c2ccccc2)n1,–,–,–,528.7[fluorescence artefact?],–,–
O=C(Nc1nnc(-c2cccs2)o1)c1cccc(C(F)(F)F)c1,–,–,–,–,–,–
COc1cc(NC(=O)c2cc3sccc3n2C)cc(OC)c1,–,2.1,–,–,–,–
O=C(NCc1ccc2c(c1)OCO2)c1ccc2c(=O)n(C3CCCC3)c(=O)[nH]c2c1,–,–,–,–,–,–
N#Cc1nc(COc2ccccc2F)oc1N1CCCCCC1,–,2.2,–,–,–,–
FC(F)(F)c1ccc(N2CCOCC2)c(NC2=NCCCCC2)c1,–,–,–,–,–,–
Cc1cccn2c(=O)c3cc(C(=O)NCc4ccco4)c(=N)n(CCc4ccccc4)c3nc12,59,–,–,–,–,93[fluorescence artefact?]
O=c1c2c3nc4ccccc4nc3n(-c3cccc(F)c3)c2ncn1Cc1ccc2c(c1)OCO2,61[fluorescence artefact?],–,–,–,–,82[fluorescence artefact?]
Nc1ccc2nc(-c3cccs3)[nH]c2c1,56[fluorescence artefact?],–,–,–,·,–
COc1cccc(NC(=O)C2CCCN(S(=O)(=O)c3ccc(-n4cnnn4)cc3)C2)c1 (centres undefined),–,–,–,–,–,–
SMILES,ERb coact inh,MT1-MMP txn act,Smad3 inh,ERa SRC1 pot,MMP-13 inhibitor,ERa SRC1 inh
Cc1cc(C)nc(SCC(=O)c2c(N)n(C)c(=O)n(C)c2=O)n1,–,–,–,–,·,–
Cc1ccc(S(=O)(=O)N2CCC(C(=O)Nc3nnc(-c4ccco4)s3)CC2)cc1,–,–,–,200[fluorescence artefact?],–,–
CC(C)N(C(=O)C1CC(=O)OC12CCCCC2)C(C)C (centres undefined),–,·,–,–,·,–
CCC(=O)Oc1ccc(-c2nc(-c3cccnc3)no2)cc1,–,–,–,–,–,–
Cc1ccccc1NC(=O)CSc1nnc(-c2ccco2)c(-c2ccco2)n1,72,–,–,–,·,71
CCOc1ccc(NC(=O)N2CCC(NC(=O)c3ccco3)CC2)cc1,–,–,–,–,–,–
CCC(=O)c1cc2c(C)cc(=O)oc2c(C)c1OC,–,–,–,–,·,–

# Screening results from PubChem.
